Laboratory results: PubChem BioAssay AID1508601 (ICCB-Longwood Screening Facility, Harvard Medical School, 2020)
“And” between values parts separate entries of the source, which are not always exact repeats. Equal values may be shown once. The whole screen tested about 5,700 compounds, of which about 85 (1%) were called active. Cut-off read from the data, not from the text of the source: active = p53-positive nuclei above about 36% (passing the limit was not always enough); inactive = the rest. This excerpt belongs to a sample that is enriched for actives. Some compounds were tested as several samples or in several runs, with calls that do not always agree.

Assays:
[1] = nuclear p53 accumulation, HPV+ cells – imaging, p53-positive nuclei imaging, 24 h, 48 h (AID 1508601); settings: 24/48 h
[2] = biological target: Cellular tumor antigen p53 (Homo sapiens) (UniProt P04637); assay: as above; settings: 24/48 h, stronger effect = higher value
Cellular tumor antigen p53 (Homo sapiens), sequence (P04637 whole entry, looked up): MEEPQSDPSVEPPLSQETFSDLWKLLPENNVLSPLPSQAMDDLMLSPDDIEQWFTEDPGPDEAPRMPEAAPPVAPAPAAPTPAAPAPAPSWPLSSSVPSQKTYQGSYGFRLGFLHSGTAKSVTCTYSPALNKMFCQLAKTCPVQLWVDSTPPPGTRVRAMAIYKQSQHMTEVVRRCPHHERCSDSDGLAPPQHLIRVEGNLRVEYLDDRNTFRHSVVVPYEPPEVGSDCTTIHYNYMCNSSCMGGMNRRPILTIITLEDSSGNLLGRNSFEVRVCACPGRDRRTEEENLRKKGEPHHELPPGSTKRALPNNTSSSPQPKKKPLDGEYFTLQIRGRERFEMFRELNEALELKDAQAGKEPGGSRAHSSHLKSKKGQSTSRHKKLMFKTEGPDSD

[3] = measured here: cell number at 24 h, concentration not given here
[4] = measured here: cell number at 48 h, concentration not given here
[5] = measured here: p53 positive nuclei at 24 h, concentration not given here
[6] = measured here: cell number at 24 h, Library stock concentration: 10 mM
[7] = measured here: cell number at 48 h, Library stock concentration: 10 mM
[8] = Library stock concentration: 10 mM
[9] = measured here: p53 positive nuclei at 24 h, Library stock concentration: 10 mM
[10] = measured here: cell number at 24 h, Library stock concentration: 80 uM
[11] = measured here: cell number at 24 h, Library stock concentration: 400 uM
[12] = measured here: cell number at 24 h, Library stock concentration: 2 mM
[13] = measured here: cell number at 48 h, Library stock concentration: 80 uM
[14] = measured here: cell number at 48 h, Library stock concentration: 400 uM
[15] = measured here: cell number at 48 h, Library stock concentration: 2 mM
[16] = Library stock concentration: 80 uM
[17] = Library stock concentration: 400 uM
[18] = Library stock concentration: 2 mM
[19] = measured here: p53 positive nuclei at 24 h, Library stock concentration: 80 uM
[20] = measured here: p53 positive nuclei at 24 h, Library stock concentration: 400 uM
[21] = measured here: p53 positive nuclei at 24 h, Library stock concentration: 2 mM

SMILES: O=C1OC2(c3ccc(O)cc3Oc3cc(Oc4ccc(O)cc4)ccc32)c2ccccc21 (stereo not drawn)
- nuclei count, normalised [1, 3]: 105%
- nuclei count, normalised [1, 4]: 107%
- p53-positive nuclei, normalised ([2]; concentration not given here): -0.0688% (inactive)
- p53-positive nuclei, normalised [2, 5]: -0.118%

SMILES: CNC(=O)c1ccc(Nc2ncc(C(F)(F)F)c(NCc3nccnc3N(C)S(C)(=O)=O)n2)cc1
- nuclei count, normalised ([1]; measured here: cell number at 24 h, Library stock concentration: 46 uM): 91.8%
- nuclei count, normalised ([1]; measured here: cell number at 24 h, Library stock concentration: 278 uM): 82%
- nuclei count, normalised ([1]; measured here: cell number at 24 h, Library stock concentration: 1.67 mM): 95.8%
- nuclei count, normalised [1, 6]: 47.5%
- nuclei count, normalised ([1]; measured here: cell number at 48 h, Library stock concentration: 46 uM): 91.6%
- nuclei count, normalised ([1]; measured here: cell number at 48 h, Library stock concentration: 278 uM): 86.7%
- nuclei count, normalised ([1]; measured here: cell number at 48 h, Library stock concentration: 1.67 mM): 108%
- nuclei count, normalised [1, 7]: 33.5%
- p53-positive nuclei, normalised ([2]; Library stock concentration: 46 uM): -0.225% (inactive)
- p53-positive nuclei, normalised ([2]; Library stock concentration: 278 uM): -0.256% (inactive)
- p53-positive nuclei, normalised ([2]; Library stock concentration: 1.67 mM): 0.138% (inactive)
- p53-positive nuclei, normalised [2, 8]: 14.9% (inactive)
- p53-positive nuclei, normalised ([2]; measured here: p53 positive nuclei at 24 h, Library stock concentration: 46 uM): -0.00777%
- p53-positive nuclei, normalised ([2]; measured here: p53 positive nuclei at 24 h, Library stock concentration: 278 uM): -0.0569%
- p53-positive nuclei, normalised ([2]; measured here: p53 positive nuclei at 24 h, Library stock concentration: 1.67 mM): 0.153%
- p53-positive nuclei, normalised [2, 9]: 8.89%

SMILES: CN(c1ccccc1CNc1nc(Nc2ccc3c(c2)CC(=O)N3)ncc1C(F)(F)F)S(C)(=O)=O
- nuclei count, normalised [1, 10]: 112% and 102%
- nuclei count, normalised [1, 11]: 112% and 102%
- nuclei count, normalised [1, 12]: 83.1% and 86.6%
- nuclei count, normalised [1, 6]: 33.4% and 36.5%
- nuclei count, normalised [1, 13]: 116% and 109%
- nuclei count, normalised [1, 14]: 120% and 115%
- nuclei count, normalised [1, 15]: 81.2% and 88.6%
- nuclei count, normalised [1, 7]: 22.6% and 25.6%
- p53-positive nuclei, normalised [2, 16]: -0.0383% (inactive) and 0.0654% (inactive)
- p53-positive nuclei, normalised [2, 17]: 0.0612% (inactive) and 0.141% (inactive)
- p53-positive nuclei, normalised [2, 18]: 1.2% (inactive) and 0.96% (inactive)
- p53-positive nuclei, normalised [2, 8]: 55.4% (inactive) and 54.9% (active)
- p53-positive nuclei, normalised [2, 19]: -0.06% and 0.248%
- p53-positive nuclei, normalised [2, 20]: 0.0578% and 0.322%
- p53-positive nuclei, normalised [2, 21]: 0.201% and 0.404%
- p53-positive nuclei, normalised [2, 9]: 43.5% and 27.2%

SMILES: CS(=O)(=O)c1cccc(CNc2nc(Nc3ccc4c(c3)CCC(=O)N4)ncc2C(F)(F)F)c1
- nuclei count, normalised [1, 10]: 112%
- nuclei count, normalised [1, 11]: 104%
- nuclei count, normalised [1, 12]: 111%
- nuclei count, normalised ([1]; measured here: cell number at 24 h, Library stock concentration: 3.33 mM): 70.4%
- nuclei count, normalised [1, 6]: 48.4%
- nuclei count, normalised [1, 13]: 115%
- nuclei count, normalised [1, 14]: 109%
- nuclei count, normalised [1, 15]: 115%
- nuclei count, normalised ([1]; measured here: cell number at 48 h, Library stock concentration: 3.33 mM): 76.2%
- nuclei count, normalised [1, 7]: 28.9%
- p53-positive nuclei, normalised [2, 16]: 0.032% (inactive)
- p53-positive nuclei, normalised [2, 17]: -0.135% (inactive)
- p53-positive nuclei, normalised [2, 18]: 0.159% (inactive)
- p53-positive nuclei, normalised ([2]; Library stock concentration: 3.33 mM): -0.301% (inactive)
- p53-positive nuclei, normalised [2, 8]: 1.33% (inactive)
- p53-positive nuclei, normalised [2, 19]: -0.0118%
- p53-positive nuclei, normalised [2, 20]: -0.00681%
- p53-positive nuclei, normalised [2, 21]: 0.177%
- p53-positive nuclei, normalised ([2]; measured here: p53 positive nuclei at 24 h, Library stock concentration: 3.33 mM): -0.516%
- p53-positive nuclei, normalised [2, 9]: 0.847%

SMILES: CCCCC/C=C/C=C1/C=CC(=O)[C@@H]1C/C=C\CCCC(=O)O
- nuclei count, normalised [1, 3]: 106%
- nuclei count, normalised [1, 4]: 102%
- p53-positive nuclei, normalised ([2]; concentration not given here): 0.0559% (inactive)
- p53-positive nuclei, normalised [2, 5]: 0.0826%

SMILES: O=C(O)CCC/C=C\C[C@@H]1[C@@H](/C=C/[C@@H](O)COc2ccccc2)[C@H](O)C[C@@H]1O
- nuclei count, normalised [1, 3]: 96%
- nuclei count, normalised [1, 4]: 102%
- p53-positive nuclei, normalised ([2]; concentration not given here): -0.0602% (inactive)
- p53-positive nuclei, normalised [2, 5]: -0.00687%

SMILES: CC(=O)Nc1ccc(S(=O)(=O)Nc2ccc([N+](=O)[O-])cc2)cc1
- nuclei count, normalised [1, 3]: 87.2%
- nuclei count, normalised [1, 4]: 92.6%
- p53-positive nuclei, normalised ([2]; concentration not given here): -0.0672% (inactive)
- p53-positive nuclei, normalised [2, 5]: 0.0938%

SMILES: COC(=O)C#Cc1ccc([N+](=O)[O-])cc1
- nuclei count, normalised ([1]; measured here: cell number at 24 h, Library stock concentration: 500 nM): 110%
- nuclei count, normalised ([1]; measured here: cell number at 24 h, Library stock concentration: 1.5 uM): 114%
- nuclei count, normalised ([1]; measured here: cell number at 24 h, Library stock concentration: 4.6 uM): 106%
- nuclei count, normalised ([1]; measured here: cell number at 24 h, Library stock concentration: 13.7 uM): 116%
- nuclei count, normalised ([1]; measured here: cell number at 24 h, Library stock concentration: 41 uM): 110%
- nuclei count, normalised ([1]; measured here: cell number at 24 h, Library stock concentration: 123 uM): 103%
- nuclei count, normalised ([1]; measured here: cell number at 24 h, Library stock concentration: 370 uM): 118%
- nuclei count, normalised ([1]; measured here: cell number at 24 h, Library stock concentration: 1.111 mM): 107%
- nuclei count, normalised ([1]; measured here: cell number at 24 h, Library stock concentration: 3.333 mM): 74.6%
- nuclei count, normalised [1, 6]: 49.2%
- nuclei count, normalised ([1]; measured here: cell number at 48 h, Library stock concentration: 500 nM): 111%
- nuclei count, normalised ([1]; measured here: cell number at 48 h, Library stock concentration: 1.5 uM): 112%
- nuclei count, normalised ([1]; measured here: cell number at 48 h, Library stock concentration: 4.6 uM): 112%
- nuclei count, normalised ([1]; measured here: cell number at 48 h, Library stock concentration: 13.7 uM): 112%
- nuclei count, normalised ([1]; measured here: cell number at 48 h, Library stock concentration: 41 uM): 114%
- nuclei count, normalised ([1]; measured here: cell number at 48 h, Library stock concentration: 123 uM): 106%
- nuclei count, normalised ([1]; measured here: cell number at 48 h, Library stock concentration: 370 uM): 117%
- nuclei count, normalised ([1]; measured here: cell number at 48 h, Library stock concentration: 1.111 mM): 108%
- nuclei count, normalised ([1]; measured here: cell number at 48 h, Library stock concentration: 3.333 mM): 69.9%
- nuclei count, normalised [1, 7]: 32.5%
- p53-positive nuclei, normalised ([2]; Library stock concentration: 500 nM): -0.248% (inactive)
- p53-positive nuclei, normalised ([2]; Library stock concentration: 1.5 uM): 0.113% (inactive)
- p53-positive nuclei, normalised ([2]; Library stock concentration: 4.6 uM): -0.0386% (inactive)
- p53-positive nuclei, normalised ([2]; Library stock concentration: 13.7 uM): 0.351% (inactive)
- p53-positive nuclei, normalised ([2]; Library stock concentration: 41 uM): -0.0492% (inactive)
- p53-positive nuclei, normalised ([2]; Library stock concentration: 123 uM): 0.00469% (inactive)
- p53-positive nuclei, normalised ([2]; Library stock concentration: 370 uM): 0.132% (inactive)
- p53-positive nuclei, normalised ([2]; Library stock concentration: 1.111 mM): -0.122% (inactive)
- p53-positive nuclei, normalised ([2]; Library stock concentration: 3.333 mM): 0.307% (inactive)
- p53-positive nuclei, normalised [2, 8]: 69.2% (active)
- p53-positive nuclei, normalised ([2]; measured here: p53 positive nuclei at 24 h, Library stock concentration: 500 nM): -0.0875%
- p53-positive nuclei, normalised ([2]; measured here: p53 positive nuclei at 24 h, Library stock concentration: 1.5 uM): -0.0262%
- p53-positive nuclei, normalised ([2]; measured here: p53 positive nuclei at 24 h, Library stock concentration: 4.6 uM): -0.0872%
- p53-positive nuclei, normalised ([2]; measured here: p53 positive nuclei at 24 h, Library stock concentration: 13.7 uM): 0.099%
- p53-positive nuclei, normalised ([2]; measured here: p53 positive nuclei at 24 h, Library stock concentration: 41 uM): 0.0546%
- p53-positive nuclei, normalised ([2]; measured here: p53 positive nuclei at 24 h, Library stock concentration: 123 uM): -0.148%
- p53-positive nuclei, normalised ([2]; measured here: p53 positive nuclei at 24 h, Library stock concentration: 370 uM): -0.0792%
- p53-positive nuclei, normalised ([2]; measured here: p53 positive nuclei at 24 h, Library stock concentration: 1.111 mM): -0.148%
- p53-positive nuclei, normalised ([2]; measured here: p53 positive nuclei at 24 h, Library stock concentration: 3.333 mM): 0.591%
- p53-positive nuclei, normalised [2, 9]: 73.8%
